Results filed as inconclusive are left out. Where a call stands in place of a potency, no number is given. Active and inactive are the calls of the source. The call rests on the fitted dose curve; in most records, active means well fitted inhibition curve with a large enough effect; inconclusive means small, poorly fitted or top-dose-only effect; inactive means flat fitted curve, though single readings scatter.
Test: High Content Assay for Compounds that inhibit the Assembly of the Perinucleolar Compartment: PC3M Cytotoxicity
Details: PC3M cells, ATPLite luminescence viability, 24 h; series mostly up to 46.1 µM
From the text: High Content Assay for Compounds that inhibit the Assembly of the Perinucleolar Compartment
NIH Chemical Genomics Center [NCGC]
NIH Molecular Libraries Probe Centers Network [MLPCN]
Assay Submitter (PI): Sui Huang, Northwestern University, Feinberg School of Medicine, Cell and Molecular Biology, Chicago, Illinois.
The perinucleolar compartment (PNC) is a non-membrane-bound nuclear subdomain that is associated with but structurally distinct from the nucleolus. The PNC is a heritable trait, in which the number of PNCs per cell in daughter cells often mimics that of their mother cells. The PNC is heterogeneous in shape, is stable through interphase, disassembles during mitosis, and reassembles in early G1. The PNC is concentrated with newly synthesized RNA polymerase III (pol III) RNAs (MRP RNA, RNAse P H1 RNA, hY RNAs[hY1, 2, 5], Alu RNA, and SRP [7SL] RNA) and RNA binding proteins (nucleolin, PTB, CUG-BP, KSRP, Raver1, Raver2, and Rod).
Extensive in vitro studies have shown that the PNC is unique to tumor cells and preferentially forms in tumor cells derived from solid tissues. Examination of cancer cell lines from various origins and malignant capacities has shown that PNC prevalence correlates with the malignancy of tumors and has the potential to be developed as a pan-cancer prognostic marker.
Although the PNC is associated with a DNA locus and a handful of components have been identified, much remains to be investigated regarding the structure and function of the PNC and its mechanistic link to cancer. We have previously shown that PNC prevalence reduction is a valid strategy to identify compounds that can be used to study the structure and function of the PNC. It is necessary, however, to create a screening platform that is able to test a large number of compounds in an automated fashion. Here we report the development and robustness of an automated whole-cell phenotypic image-based screening assay that is capable of identifying such compounds.
We conducted a followup assay to measure the effect of the lead candidates on cell health by measuring ATP levels (ATPLite). The highly metastatic PC3M-GFP reporter cell line was used in this study.
1. Cells at a density of 75-90% confluency in T175 flasks were harvested using 7 ml TrypLE Express cell dissociation reagent. After dissociation (5 minutes room temperature incubation) 10 ml of complete media was added to the TrypLE/cell suspension. The liquid was transferred to a 50 ml Conical tube and cells were pelleted at 1000 RPM for 5 min. Supernatant was removed and cells were resuspended to a final density of 150-200 cells/ul in complete media.
2. Cells were plated in 5 ul volume (2000 cells/well) into 1536 well White solid bottom plates and allowed to recover and adhere at 37 C in a humidified 5% CO2 incubator for 4 hours.
3. After 4 hour incubation, compound libraries (23 nl of 12.5 uM in columns 5-48) were transferred to the plates in duplicate using a 1536 well pintool. Camptothecin positive control (59 uM final) was added to column 2 and 1:3 dilutions of camptothecin was added to column 3. DMSO negative controls were present in columns 1 and 4.
4. After a 24 hour incubation in the 37 C incubator, all wells were treated with 3 ul of ATPLite reagent using a multidrop combi dispenser (ThermoFisher). Bubbles that formed during dispensing were removed by spinning the plates for 1 minutre at 1500 RPM on a table top centrifuge.
5. Luminescencent signal was detected on a Viewlux CCD based imager (PerkinElmer) with a clear filter and a 30 second integration time.
The PC3M cell line stably expressing the PTB-GFP was provided by Sui Huang of Northwestern University. The media and cell culture reagents were purchased from Invitrogen (Carlsbad, CA), ATPLite came from PerkinElmer.

Q: With Cc1c(NC(=O)COC(=O)c2cc(-c3ccc(-c4ccccc4)cc3)nc3ccccc23)c(=O)n(-c2ccccc2)n1C as the compound, how does the Potency read?
A: The Potency was 5.01 µM (active).

Q: For CCN(CC)c1ccc(N=Cc2ccccc2[N+](=O)[O-])cc1, which Potency is on record?
A: The Potency was “inactive”.

Q: With O=C(N/N=C\c1ccc([N+](=O)[O-])s1)c1cncc(Br)c1 as the compound, how does the Potency read?
A: The Potency was 25.1 µM (active).

Q: With COc1ccc(-c2cc(C#N)nc(N3CCN(C)CC3)n2)cc1 as the compound, how does the Potency read?
A: The Potency was “inactive”.

Q: Which Potency does the source give for O=C(COC(=O)Cc1ccsc1)NCC1CCCCC1 here?
A: The Potency was “inactive”.

Q: Which Potency does the source give for CCCCN(C(=O)Nc1ccc(Cl)cc1)C1CCN(C(C)=O)CC1 here?
A: Its Potency is “inactive”.

Q: For O=C1C(Nc2ccccc2)=C/C(=N/S(=O)(=O)c2cccs2)c2ccccc21, which Potency is on record?
A: The Potency was 15.8 µM (active).

Q: Which Potency does the source give for COc1cc(C(=O)Oc2ccccc2/C=N/NC(=O)c2ccc(Cl)cc2)cc(OC)c1OC here?
A: Its Potency is 11.2 µM (active).

Q: With COC(=O)C1=C(C)N(c2ccc(Br)cc2)C(=O)/C1=C\c1ccco1 as the compound, how does the Potency read?
A: The Potency was “inactive”.

Q: For Cc1cc(C)c(S(=O)(=O)/N=C2/C=C(Sc3ncn[nH]3)C(=O)c3ccccc32)cc1C, which Potency is on record?
A: Its Potency is 14.1 µM (active).

Q: Which Potency does the source give for Cc1c(C#N)c(N)nc2c3c(sc12)NC(=O)CC3c1ccc(F)cc1 (configuration not stated) here?
A: Its Potency is “inactive”.

Q: With C=CCNC(=S)N/N=C(\C)c1ccccn1 as the compound, how does the Potency read?
A: The Potency was 6.31 µM (active).

Q: For Cc1ccc(NC(=S)NCCc2ccc(S(N)(=O)=O)cc2)cc1C, which Potency is on record?
A: The Potency was “inactive”.

Q: With CCOC(=O)NC1(Nc2ccc(C)cc2)Oc2ccccc2O1 as the compound, how does the Potency read?
A: The Potency was “inactive”.

Q: For CCOC(=O)CSc1nc2c(sc3ccc([N+](=O)[O-])cc32)c(=O)n1Cc1ccco1, which Potency is on record?
A: The Potency was “inactive”.

Q: Which Potency does the source give for O=C(N/N=C/c1cc(Cl)ccc1O)C(=O)Nc1ccccc1OC(F)(F)C(F)F here?
A: Its Potency is 14.1 µM (active).

Q: With CCCNC1=C(N(C(C)=O)c2cccc(F)c2)C(=O)c2ccccc2C1=O as the compound, how does the Potency read?
A: Its Potency is 11.2 µM (active).

Q: With O=C1C(=Cc2cccs2)C(=O)c2ccccc21 as the compound, how does the Potency read?
A: The Potency was “inactive”.

Q: For O=C(N/N=C/c1cc2c3c(c1O)CCCN3CCC2)c1ccccc1O, which Potency is on record?
A: Its Potency is 3.16 µM (active).

Q: For N=c1c2c(-c3ccccc3)c(-c3ccccc3)n(Cc3ccccc3)c2ncn1CCCO, which Potency is on record?
A: Its Potency is “inactive”.

Q: With O=[N+]([O-])c1cc(/C=N/Nc2nc3ccccc3[nH]2)c(O)cc1O as the compound, how does the Potency read?
A: The Potency was 7.94 µM (active).

Q: With CNC1=C(N(C(C)=O)c2ccc(Br)cc2)C(=O)c2ccccc2C1=O as the compound, how does the Potency read?
A: Its Potency is 8.91 µM (active).
